From PubChem BioAssay (NCI) come the findings set out here.

This is part of a sample that, as a whole, favours compounds with a hit. Of some 83,000 tested, about 20% had one in any assay.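 Results are percent growth after 48 hours of single-concentration exposure. 100 means growth as in untreated cells, lower positive values show inhibition; negative values down to -100 show cell death.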 A number with no mark means an inactive call. Activity calls are given as the source filed them. The calls were made as follows: active = growth percent below 10; inactive = the rest.

The test system of the assay is HL-60(TB) leukemia. As to the kind of experiment: NCI-60 one-dose screen, 48 h (100 = growth as untreated, 0 = no growth, -100 = all killed). The conditions noted are these: 10 µM unless noted.
Regarding `Fc1ccc(C2CC(c3cccc(Nc4ccncc4)c3)=NN2c2ccccc2)cc1` (stereo not given), the growth was -19.5% (active).
Regarding `O=C(NCCCNS(=O)(=O)c1ccc(Cl)cc1)Nc1ccc(-n2cc(-c3ccncc3)c(-c3ccc(Cl)c(O)c3)n2)cc1`, the growth is 16.3%.
Under `C[C@H]1C(=O)C23CCC1C[C@@]21O[C@@H]2C(C)(C)C=CC(=O)C23COC1=O` stands 97.8%; under `O=C1/C(=C/c2ccc([N+](=O)[O-])o2)Oc2ccc(Cl)cc21`, -21.3% (active).
Under `COc1ncc(-c2ccc3ncnc(Nc4cccc(Cl)c4)c3c2)cc1NS(=O)(=O)C1CC1` stands 36.7%; under `C/C(=C\c1ccc([N+](=O)[O-])cc1)C(=O)O`, 105%; under `COc1ccc(NC(=O)COc2ccccc2)c(C(N)=O)c1`, -7.37% (active).
Under `CC12OC(CC(O)C1O)n1c3ccccc3c3c4c(c5c6ccccc6n2c5c31)C(=O)N(CCN1CCOCC1)C4=O` (stereo not given) stands 7.54% (active); under `O=CN(SSN(C=O)C1CCCCC1)C1CCCCC1`, 77.2%; under `FC(F)(F)c1ccc(-c2cnc(Cl)nc2NCc2cc(C(F)(F)F)cc(C(F)(F)F)c2)cc1`, 5.98% (active).
Consider `Cc1cc(N)ccc1-c1ccc(N)cc1C`, for which the growth is 84.6%.
Under `CCC(c1ccc(OC)cc1)C(CC)c1ccc(O)c(CN2CCCCC2)c1` (stereo not given) stands 52.6%.
Under `CN1C[C@@H](c2ccc(Cl)cc2)[C@]2(NC(=S)N(c3ccc(F)c(Cl)c3)C2=O)[C@@]12C(=O)NC1C=CC(Cl)=C[C@H]12` (stereo not given in full) stands -17.9% (active).
Under `CCOC(=O)n1ccn(C)c1=S` stands 101%.
As for `C[C@]12CC[C@@H]3c4ccc(OCC(=O)O)cc4CC[C@H]3[C@@H]1CCC2=O`, the growth was 84.7%.
Under `NC[C@@H]1CCN(c2cc3c(cc2F)c(=O)n(N)c(=O)n3Cc2ccc(-c3ccccc3)cc2)C1` stands 90.4%.
As to `CCc1ccc(/C(C#N)=C/C=C/c2ccccc2)cc1`, the growth is -1.39% (active).
Under `CCCS(=O)(=O)Nc1ccc(F)c(C(=O)c2c[nH]c3ncc(-c4ccc(Cl)cc4)cc23)c1F` stands 30.7%.
Under `CSCCC1NC(=O)C(C(C)=Nc2ccccc2)=C1O` (stereo not given) stands 117%; under `O=C1/C(=C/c2ccc([N+](=O)[O-])s2)Oc2ccccc21`, -7.99% (active).
As to `COc1cccc(-c2nc3sccn3c2-c2ccnc(NCCNC(=O)c3ccccc3)n2)c1`, the growth was 94.2%.
Under `CCCCCCCCCC[N+](C)(C)C` stands -6.93% (active); under `O=C1C(Cl)=C(N/N=c2/[nH][nH]/c(=N/NC3=C(Cl)C(=O)c4ccccc4C3=O)c3ccccc23)C(=O)c2ccccc21`, 39.5%.
In the case of `COc1cc(OC)cc(C(=O)Nc2cc(-c3cccnc3)nc(NCCCN3CCOCC3)n2)c1` it was 86.5%; in that of `CN1CCN(Cc2ccc(NC(=O)c3[nH]ncc3Nc3ncnc4c3CCC4)cc2)CC1`, -22.1% (active).
For the compound `Cc1csc(NC(c2ccc(Br)cc2)c2c(C)nc3ccccn23)n1` (stereo not given), the growth is 102%.
Under `COc1cc2nc3sc(C(=O)Nc4ccc(C(=O)OC(C)C)cc4)c(C(=O)Nc4ccc(Cl)cc4C)n3c(=O)c2cc1OC` stands 90.2%.
On to `CCCCCC(CCC)COC(=O)c1ccc(OC)cc1` (stereo not given), for which the growth was 90.5%.
Under `CC(=O)Nc1ccc(-n2c(O)c(/C=N/NC(=O)Cc3ccccc3Nc3c(Cl)cccc3Cl)sc2=S)cc1` stands 99%; under `Cc1occc1-c1nnc(SCC(=O)c2ccc(NC(=O)CC(C)C)cc2)o1`, 98.3%; under `O=c1oc2cc(OS(=O)(=O)c3ccccc3)ccc2c2c1CCCCC2`, 18.6%.
In the case of `Cc1c(NCC(=O)Nc2nc3ccccc3[nH]2)c(=O)n(-c2ccccc2)n1C` it was 98.5%; in that of `O=C1Nc2cc(-c3ccc(NC(=O)C4CC4)cc3)ccc2/C1=C/c1ccc[nH]1`, 100%; in that of `O=C(O)c1ccc(NC(=O)c2cccc(Nc3ccnc(C(F)(F)F)c3)c2)cc1`, 94.1%.
On to `O=c1ccc2ccc(OCCN3CCCCC3)cc2o1`, for which the growth is -28% (active).
Under `c1ccc2c(c1)nc(CN1CCOCC1)n1cc(N3CCCC3)nc21` stands 83.4%; under `O=C1NC(=O)/C(=C/c2c(-c3ccccc3)nc3sc(COc4ccccc4)nn23)S1`, 91.1%.
In the case of `CC(=O)CSc1ncnc2nc[nH]c12` it was 103%.
In the case of `C#C[C@@]1(O)[C@@H](CO)O[C@@H](n2cc(I)c3c(N)ncnc32)[C@@H]1O` it was -56.6% (active); in that of `O=P(OCCCl)(OCCCl)C(O)c1ccccc1Cl` (stereo not given), 96.2%.
